Laboratory results as given in PubChem BioAssay (NCATS).
Inconclusive results are not listed. The source made the active and inactive calls. Unless noted, calls follow the shape of the dose curve; as a rule, active = well fitted curve in the direction sought with a large enough effect; inconclusive = small, poorly fitted or top-dose-only effect, or another doubt; inactive = no such curve, though single readings can be large; an effect the other way counts as inactive or inconclusive.

What was measured:
[1] = molecular target: ATP-dependent 6-phosphofructokinase (Trypanosoma brucei brucei) (UniProt O15648); test: qHTS Assay to Find Inhibitors of T. brucei phosphofructokinase: hit validation (AID 492961);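 also: luminescence reports ADP formed as PFK phosphorylates fructose-6-phosphate with ATP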
Summary of the method: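 In this biochemical qHTS validation, titrated compounds were tested against 1.25 nM PFK with 0.1 mM ATP and 0.5 mM F6P. Percent activity came from controls lacking or containing enzyme.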

[2] = molecular target: Luciferin 4-monooxygenase (Photinus pyralis) (UniProt P08659); test: Biochemical firefly luciferase enzyme assay for NPC (AID 624030);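 also: purified P. pyralis luciferase at 10 nM with luciferin and ATP substrate; nearly all actives have a fitted effect of over 70% in size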
Summary of the method: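 Direct inhibition of firefly luciferase enzyme (10 nM final, 50 mM Tris Acetate) assessed by luminescence within 5 minutes. Percent activity scaled between DMSO and PTC124 positive control, with concentration-effect curves classified by fit quality and response.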

[3] = S16 Schwann cell viability assay (CellTiter-Glo assay) (AID 624031);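 also: cellular ATP luminescence as a viability measure; nearly all actives have a fitted effect of over 70% in size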
Summary of the method: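 Native S16 Schwann cells (rat), serum-containing medium, overnight attachment then 24 h drug exposure at 37 °C/5% CO2. CellTiter-Glo ATP signal; normalized to cell-free and vehicle wells.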

[4] = S16 Schwann cell PMP22 intronic element firefly luciferase assay (AID 624032); also: nearly all actives have a fitted effect of over 30% in size
Summary of the method: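 Luciferase reporter of PMP22 intronic-element expression in stably transfected S16 rat Schwann cells, read by ONE-Glo luminescence after 24 h compound exposure at 37 C. Activity scaled between DMSO (0%) and positive-control PTC124; concentration-effect curves quality-classified.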

[5] = S16 Schwann cell PMP22 intronic element beta-lactamase assay (AID 624044; calls by dose curve; also: nearly all actives have a fitted effect of over 15% in size)
Summary of the method: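 Beta-lactamase reporter under a PMP22 intronic regulatory element in stable S16 rat Schwann cells; 24 h compound exposure. 460 nm blue signal normalized between DMSO (0%) and potassium clavulanate, with 535 nm FRET tracking viability; curves classed by r2 and response.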

[6] = molecular target: Rap guanine nucleotide exchange factor 3 (Homo sapiens) (UniProt O95398); test: Confirmatory qHTS for antagonist of cAMP-regulated guanine nucleotide exchange factor 3 (EPAC1) (AID 1645880); conditions: EPAC1 Rap1B-BODIPY-GDP exchange, fluorescence; activity, negative = inhibition: at 115 µM (top of the series); also: nearly all actives have a fitted effect of over 55% in size
Summary of the method: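 Released BODIPY-GDP fluoresces less than Rap1-bound BODIPY-GDP; the signal is followed at 480/540 nm at 5-min intervals over 30 min, after 5 min at room temperature. Reactions contain 100 nM EPAC1, 250 nM RAP1B-BODIPY-GDP and 50 uM GDP; results are normalized to ATA and DMSO.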

[7] = molecular target: Rap guanine nucleotide exchange factor 3 (Homo sapiens) (UniProt O95398); test: Confirmatory qHTS for agonist of cAMP-regulated guanine nucleotide exchange factor 3 (EPAC1) (AID 1645881);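 also: EPAC1 catalysed release of BODIPY-GDP from Rap1B seen as fluorescence loss; nearly all actives have a fitted effect of over 75% in size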
[8] = molecular target: Rap guanine nucleotide exchange factor 3 (Homo sapiens) (UniProt O95398); test: Counterscreen qHTS for antagonist of cAMP-regulated guanine nucleotide exchange factor 3 (EPAC1) (AID 1645888)
Summary of the method: (§1)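 Rap1B-BODIPY-GDP 250 nM + GDP 50 uM; cpds 7-pt, final 9.74 nM–152 uM (activator mode) or from 7.32 nM upwards (inhibitor mode); RT; FI 480/540 nm at 5 and 30 min, then ± cAMP, reread.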

[9] = molecular target: Rap guanine nucleotide exchange factor 3 (Homo sapiens) (UniProt O95398); test: Counterscreen qHTS for agonist of cAMP-regulated guanine nucleotide exchange factor 3 (EPAC1) (AID 1645889); also: nearly all actives have a fitted effect of over 40% in size
Summary of the method: as §1

[10] = qHTS profiling for inhibitors of Plasmodium falciparum proliferation (AID 504749); also: nearly all actives have a fitted effect of over 60% in size; also: potency is read from the fitted curve at half-maximal effect; conditions: P. falciparum in erythrocytes, SYBR Green DNA, 72 h; parasite line A
Summary of the method: (§2)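 In a 72 h erythrocytic culture (37 C, humidified, 5% CO2) at 2.5% hematocrit and 0.3% starting parasitemia, compounds were tested; SYBR Green I in detergent lysis buffer stained parasite DNA overnight.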

[11] = test system: 7G8; test: as above; conditions: P. falciparum in erythrocytes, SYBR Green DNA, 72 h; series mostly up to 28.7 µM
Summary of the method: as §2

[12] = test system: AA1029; test: as above; conditions: P. falciparum in erythrocytes, SYBR Green DNA, 72 h; series mostly up to 28.7 µM
Summary of the method: as §2

[13] = test system: AS120; test: as above; conditions: P. falciparum in erythrocytes, SYBR Green DNA, 72 h; series mostly up to 28.7 µM
Summary of the method: as §2

[14] = test system: ATS189; test: as above; conditions: P. falciparum in erythrocytes, SYBR Green DNA, 72 h; series mostly up to 28.7 µM
Summary of the method: as §2

[15] = test system: ATS95; test: as above; conditions: P. falciparum in erythrocytes, SYBR Green DNA, 72 h; series mostly up to 28.7 µM
Summary of the method: as §2

[16] = test system: C2A; test: as above; conditions: P. falciparum in erythrocytes, SYBR Green DNA, 72 h; series mostly up to 28.7 µM
Summary of the method: as §2

[17] = test system: CP185; test: as above; conditions: P. falciparum in erythrocytes, SYBR Green DNA, 72 h; series mostly up to 28.7 µM
Summary of the method: as §2

[18] = test system: CP191; test: as above; conditions: P. falciparum in erythrocytes, SYBR Green DNA, 72 h; series mostly up to 28.7 µM
Summary of the method: as §2

[19] = test system: CP192; test: as above; conditions: P. falciparum in erythrocytes, SYBR Green DNA, 72 h; series mostly up to 28.7 µM
Summary of the method: as §2

[20] = test system: CP194; test: as above; conditions: P. falciparum in erythrocytes, SYBR Green DNA, 72 h; series mostly up to 28.7 µM
Summary of the method: as §2

[21] = test system: CP203; test: as above; conditions: P. falciparum in erythrocytes, SYBR Green DNA, 72 h; series mostly up to 28.7 µM
Summary of the method: as §2

[22] = test system: CP217; test: as above; conditions: P. falciparum in erythrocytes, SYBR Green DNA, 72 h; series mostly up to 28.7 µM
Summary of the method: as §2

[23] = test system: CP237; test: as above; conditions: P. falciparum in erythrocytes, SYBR Green DNA, 72 h; series mostly up to 28.7 µM
Summary of the method: as §2

[24] = test system: CP238; test: as above; conditions: P. falciparum in erythrocytes, SYBR Green DNA, 72 h; series mostly up to 28.7 µM
Summary of the method: as §2

[25] = test system: CP247; test: as above; conditions: P. falciparum in erythrocytes, SYBR Green DNA, 72 h; series mostly up to 28.7 µM
Summary of the method: as §2

[26] = test system: CP252; test: as above; conditions: P. falciparum in erythrocytes, SYBR Green DNA, 72 h; series mostly up to 28.7 µM
Summary of the method: as §2

[27] = test system: CP256; test: as above; conditions: P. falciparum in erythrocytes, SYBR Green DNA, 72 h; series mostly up to 28.7 µM
Summary of the method: as §2

[28] = test system: CP260; test: as above; conditions: P. falciparum in erythrocytes, SYBR Green DNA, 72 h; series mostly up to 28.7 µM
Summary of the method: as §2

[29] = test system: CP262; test: as above; conditions: P. falciparum in erythrocytes, SYBR Green DNA, 72 h; series mostly up to 28.7 µM
Summary of the method: as §2

[30] = test system: CP265; test: as above; conditions: P. falciparum in erythrocytes, SYBR Green DNA, 72 h; series mostly up to 28.7 µM
Summary of the method: as §2

[31] = test system: CP269; test: as above; conditions: P. falciparum in erythrocytes, SYBR Green DNA, 72 h; series mostly up to 28.7 µM
Summary of the method: as §2

[32] = test system: CP286; test: as above; conditions: P. falciparum in erythrocytes, SYBR Green DNA, 72 h; series mostly up to 28.7 µM
Summary of the method: as §2

[33] = test system: CP297; test: as above; conditions: P. falciparum in erythrocytes, SYBR Green DNA, 72 h; series mostly up to 28.7 µM
Summary of the method: as §2

[34] = test system: CP335; test: as above; conditions: P. falciparum in erythrocytes, SYBR Green DNA, 72 h; series mostly up to 28.7 µM
Summary of the method: as §2

[35] = test system: DFO2036; test: as above; conditions: P. falciparum in erythrocytes, SYBR Green DNA, 72 h; series mostly up to 28.7 µM
Summary of the method: as §2

[36] = test system: DIV14; test: as above; conditions: P. falciparum in erythrocytes, SYBR Green DNA, 72 h; series mostly up to 28.7 µM
Summary of the method: as §2

[37] = test system: DIV17; test: as above; conditions: P. falciparum in erythrocytes, SYBR Green DNA, 72 h; series mostly up to 28.7 µM
Summary of the method: as §2

[38] = test system: Dd2; test: as above; conditions: P. falciparum in erythrocytes, SYBR Green DNA, 72 h; series mostly up to 28.7 µM
Summary of the method: as §2

[39] = test system: ECU; test: as above; conditions: P. falciparum in erythrocytes, SYBR Green DNA, 72 h; series mostly up to 28.7 µM
Summary of the method: as §2

[40] = test system: FAB9; test: as above; conditions: P. falciparum in erythrocytes, SYBR Green DNA, 72 h; series mostly up to 28.7 µM
Summary of the method: as §2

[41] = test system: GB4; test: as above; conditions: P. falciparum in erythrocytes, SYBR Green DNA, 72 h; series mostly up to 28.7 µM
Summary of the method: as §2

[42] = test system: ICS; test: as above; conditions: P. falciparum in erythrocytes, SYBR Green DNA, 72 h; series mostly up to 28.7 µM
Summary of the method: as §2

[43] = test system: JCK; test: as above; conditions: P. falciparum in erythrocytes, SYBR Green DNA, 72 h; series mostly up to 28.7 µM
Summary of the method: as §2

[44] = test system: N140; test: as above; conditions: P. falciparum in erythrocytes, SYBR Green DNA, 72 h; series mostly up to 28.7 µM
Summary of the method: as §2

[45] = test system: P93_24; test: as above; conditions: P. falciparum in erythrocytes, SYBR Green DNA, 72 h; series mostly up to 28.7 µM
Summary of the method: as §2

[46] = test system: P94_40; test: as above; conditions: P. falciparum in erythrocytes, SYBR Green DNA, 72 h; series mostly up to 28.7 µM
Summary of the method: as §2

[47] = test system: PC49; test: as above; conditions: P. falciparum in erythrocytes, SYBR Green DNA, 72 h; series mostly up to 28.7 µM
Summary of the method: as §2

[48] = test system: SC27B; test: as above; conditions: P. falciparum in erythrocytes, SYBR Green DNA, 72 h; series mostly up to 28.7 µM
Summary of the method: as §2

[49] = test system: TAB109; test: as above; conditions: P. falciparum in erythrocytes, SYBR Green DNA, 72 h; series mostly up to 28.7 µM
Summary of the method: as §2

[50] = test system: TAB113; test: as above; conditions: P. falciparum in erythrocytes, SYBR Green DNA, 72 h; series mostly up to 28.7 µM
Summary of the method: as §2

[51] = test system: TAB165; test: as above; conditions: P. falciparum in erythrocytes, SYBR Green DNA, 72 h; series mostly up to 28.7 µM
Summary of the method: as §2

[52] = test system: W2; test: as above; conditions: P. falciparum in erythrocytes, SYBR Green DNA, 72 h; series mostly up to 28.7 µM
Summary of the method: as §2

Measured: Potency

Sequence of Rap guanine nucleotide exchange factor 3 (Homo sapiens) (O95398 whole entry, looked up): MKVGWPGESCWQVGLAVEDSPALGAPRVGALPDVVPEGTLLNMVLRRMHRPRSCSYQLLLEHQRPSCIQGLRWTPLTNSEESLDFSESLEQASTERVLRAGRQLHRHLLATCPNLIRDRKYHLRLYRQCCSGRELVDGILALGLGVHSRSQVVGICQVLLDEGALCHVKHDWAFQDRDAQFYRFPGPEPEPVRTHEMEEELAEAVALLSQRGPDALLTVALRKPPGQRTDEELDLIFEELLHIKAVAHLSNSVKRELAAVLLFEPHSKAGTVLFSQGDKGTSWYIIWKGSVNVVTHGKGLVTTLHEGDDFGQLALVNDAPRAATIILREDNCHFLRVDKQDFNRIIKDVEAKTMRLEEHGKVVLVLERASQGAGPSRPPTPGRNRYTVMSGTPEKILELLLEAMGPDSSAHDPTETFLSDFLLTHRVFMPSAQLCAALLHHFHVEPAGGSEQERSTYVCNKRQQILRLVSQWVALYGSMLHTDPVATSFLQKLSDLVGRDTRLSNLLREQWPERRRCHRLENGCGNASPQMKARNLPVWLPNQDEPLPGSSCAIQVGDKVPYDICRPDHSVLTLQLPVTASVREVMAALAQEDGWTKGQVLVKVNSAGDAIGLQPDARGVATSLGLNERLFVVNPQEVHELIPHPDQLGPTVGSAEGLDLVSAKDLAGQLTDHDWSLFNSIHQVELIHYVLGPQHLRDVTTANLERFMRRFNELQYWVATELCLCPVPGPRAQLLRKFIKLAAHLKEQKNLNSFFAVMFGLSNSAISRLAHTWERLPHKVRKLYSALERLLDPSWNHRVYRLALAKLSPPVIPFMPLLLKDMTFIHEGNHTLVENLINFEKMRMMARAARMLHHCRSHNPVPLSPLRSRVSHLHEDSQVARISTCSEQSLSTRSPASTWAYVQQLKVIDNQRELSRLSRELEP
Sequence of Luciferin 4-monooxygenase (Photinus pyralis) (P08659 whole entry, looked up): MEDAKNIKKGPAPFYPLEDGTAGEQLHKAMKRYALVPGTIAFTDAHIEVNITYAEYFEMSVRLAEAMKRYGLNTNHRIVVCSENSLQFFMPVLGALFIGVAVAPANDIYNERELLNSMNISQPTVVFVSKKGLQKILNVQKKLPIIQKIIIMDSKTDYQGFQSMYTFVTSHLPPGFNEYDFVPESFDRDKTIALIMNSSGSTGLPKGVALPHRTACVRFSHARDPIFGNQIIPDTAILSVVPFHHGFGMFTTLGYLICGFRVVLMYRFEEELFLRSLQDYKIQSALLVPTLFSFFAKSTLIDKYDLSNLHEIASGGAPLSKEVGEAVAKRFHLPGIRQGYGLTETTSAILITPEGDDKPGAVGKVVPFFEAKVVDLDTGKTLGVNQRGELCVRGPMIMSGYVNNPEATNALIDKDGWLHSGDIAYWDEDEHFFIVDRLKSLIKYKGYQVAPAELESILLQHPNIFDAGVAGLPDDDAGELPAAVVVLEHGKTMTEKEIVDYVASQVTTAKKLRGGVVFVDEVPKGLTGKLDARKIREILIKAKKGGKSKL
Sequence of ATP-dependent 6-phosphofructokinase (Trypanosoma brucei brucei) (O15648 whole entry, looked up): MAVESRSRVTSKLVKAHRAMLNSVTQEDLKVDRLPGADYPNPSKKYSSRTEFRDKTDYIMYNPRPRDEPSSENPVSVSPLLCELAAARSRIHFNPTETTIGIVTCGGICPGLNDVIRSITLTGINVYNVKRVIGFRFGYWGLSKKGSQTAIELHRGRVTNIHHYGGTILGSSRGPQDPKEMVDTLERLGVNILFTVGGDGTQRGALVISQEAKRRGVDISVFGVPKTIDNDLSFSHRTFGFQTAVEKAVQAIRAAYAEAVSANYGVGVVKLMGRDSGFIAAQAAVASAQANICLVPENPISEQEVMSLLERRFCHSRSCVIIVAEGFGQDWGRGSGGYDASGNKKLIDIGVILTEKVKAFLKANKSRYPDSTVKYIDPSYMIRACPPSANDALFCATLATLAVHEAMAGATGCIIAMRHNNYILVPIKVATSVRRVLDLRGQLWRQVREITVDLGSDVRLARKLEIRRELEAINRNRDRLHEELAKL

C=C[C@]1(C)C[C@@H](OC(=O)CSCCN(CC)CC)[C@]2(C)C(C)CC[C@]3(CCC(=O)[C@H]32)[C@@H](C)[C@@H]1O (some centres not stated)
active: [10] 10 µM | [11] 11.2 µM | [12] 5.01 µM | [13] 10 µM | [14] 8.91 µM | [15] 7.94 µM | [16] 11.2 µM | [17] 5.01 µM | [18] 7.94 µM | [20] 7.57 µM | [21] 13.5 µM | [22] 10 µM | [23] 8.91 µM | [24] 11.2 µM | [25] 6.31 µM | [26] 7.08 µM | [27] 8.91 µM | [28] 5.62 µM | [30] 8.91 µM | [31] 6.75 µM | [32] 3.55 µM | [33] 6.75 µM | [34] 5.36 µM | [35] 10 µM | [36] 15.1 µM | [37] 13.5 µM | [38] 3.16 µM | [39] 12.6 µM | [41] 6.75 µM | [42] 3.98 µM | [44] 8.91 µM | [45] 5.01 µM | [46] 4.47 µM | [48] 7.94 µM | [49] 3.98 µM | [50] 11.2 µM | [51] 7.08 µM | [52] 2.13 µM
inactive: [1] | [2] | [3] | [4] | [5] | [6] | [7] | [8] | [9] | [19] | [29] | [40] | [43] | [47]
